# ChEMBL document CHEMBL3988442, “University of Dundee, Small-Polar-MMV Screening Library” (2021)
# For some assays here: Results with a measured potency or affinity are listed apart.
# Legend:
# Parameters in all cases: scale not given: direction of the effect not stated beside the values
# [1] = biological target: Protein translocase subunit SecA (Escherichia coli (strain K12)) (UniProt P10408); test: Assay to Identify E. coli SecA ATPase Inhibitors; assay type: functional; conditions: 30 µM
# [2] = biological target: T1, Ubiquitin-activating enzyme e1, putative (Leishmania donovani (strain BPK282A1)) (UniProt E9BSI1); test: Leishmania donovani Ubiquitin Activating Enzyme (LdE1); assay type: functional; conditions: 30 µM
# T1 sequence (whole entry): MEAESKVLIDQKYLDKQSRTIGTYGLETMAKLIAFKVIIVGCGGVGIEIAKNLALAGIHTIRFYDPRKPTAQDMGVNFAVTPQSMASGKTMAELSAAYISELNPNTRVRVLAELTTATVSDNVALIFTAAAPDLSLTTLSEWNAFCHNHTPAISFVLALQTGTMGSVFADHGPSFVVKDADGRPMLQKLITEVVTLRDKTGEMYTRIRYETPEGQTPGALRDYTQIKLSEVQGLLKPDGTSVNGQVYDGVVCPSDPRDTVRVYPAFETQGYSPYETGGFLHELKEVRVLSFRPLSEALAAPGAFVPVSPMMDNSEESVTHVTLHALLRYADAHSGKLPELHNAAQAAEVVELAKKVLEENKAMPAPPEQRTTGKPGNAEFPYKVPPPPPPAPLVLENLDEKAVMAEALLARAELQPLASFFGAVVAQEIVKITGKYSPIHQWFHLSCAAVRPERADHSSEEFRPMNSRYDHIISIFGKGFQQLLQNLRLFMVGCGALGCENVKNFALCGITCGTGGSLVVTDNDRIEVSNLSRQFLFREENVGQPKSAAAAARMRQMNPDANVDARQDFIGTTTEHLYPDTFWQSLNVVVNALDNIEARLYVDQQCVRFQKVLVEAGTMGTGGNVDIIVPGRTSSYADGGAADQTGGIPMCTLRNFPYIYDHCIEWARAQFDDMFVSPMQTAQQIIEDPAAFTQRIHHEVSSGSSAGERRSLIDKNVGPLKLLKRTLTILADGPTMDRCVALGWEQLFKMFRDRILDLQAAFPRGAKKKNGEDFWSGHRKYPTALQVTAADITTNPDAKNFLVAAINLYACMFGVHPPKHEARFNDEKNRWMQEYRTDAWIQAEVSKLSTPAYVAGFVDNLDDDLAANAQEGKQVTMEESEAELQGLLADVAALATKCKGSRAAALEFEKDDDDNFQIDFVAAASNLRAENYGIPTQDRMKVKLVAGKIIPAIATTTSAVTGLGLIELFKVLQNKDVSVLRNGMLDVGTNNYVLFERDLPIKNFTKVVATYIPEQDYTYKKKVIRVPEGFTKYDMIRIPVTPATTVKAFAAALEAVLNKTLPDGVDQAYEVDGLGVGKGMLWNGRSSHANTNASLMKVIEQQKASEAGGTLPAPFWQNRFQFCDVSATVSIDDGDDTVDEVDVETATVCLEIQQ
# [3] = biological target: AMP-activated protein kinase, AMPK (Homo sapiens) (UniProt P54646+O43741+P54619+Q9UGJ0+Q9Y478+Q13131+Q9UGI9); test: AMP-dependent Kinase enzyme assay. An in vitro enzyme assay that detects ADP turnover that is directly proportional to AMPK activity. This uses naive AMPK that is activated during the assay with MK-8722; assay type: functional; conditions: 30 µM
# [4] = biological target: Sialic acid-binding Ig-like lectin 9 (Homo sapiens) (UniProt Q9Y336); test: Hs-Siglec9 ALPHAscreen SOP 20170721; conditions: 10 µM
# Sequence of Sialic acid-binding Ig-like lectin 9 (Homo sapiens) (Q9Y336 whole entry): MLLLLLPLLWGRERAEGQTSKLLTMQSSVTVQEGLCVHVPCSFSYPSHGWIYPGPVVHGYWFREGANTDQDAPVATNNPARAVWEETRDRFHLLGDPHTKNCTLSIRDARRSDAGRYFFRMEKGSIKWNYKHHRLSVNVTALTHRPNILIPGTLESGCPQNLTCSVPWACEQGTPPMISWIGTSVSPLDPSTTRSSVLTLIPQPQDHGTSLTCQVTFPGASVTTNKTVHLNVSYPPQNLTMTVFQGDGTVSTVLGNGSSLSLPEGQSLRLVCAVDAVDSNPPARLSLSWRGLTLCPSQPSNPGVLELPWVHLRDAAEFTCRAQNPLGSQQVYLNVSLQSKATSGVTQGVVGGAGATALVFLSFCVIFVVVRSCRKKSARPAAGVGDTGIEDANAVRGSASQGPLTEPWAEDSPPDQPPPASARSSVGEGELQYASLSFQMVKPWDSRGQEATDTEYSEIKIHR
# [5] = system: Trypanosoma cruzi; test: Trypanosoma cruzi phosphomannomutase and mannose-1-phosphate guanylyltransferase assay; assay type: functional; conditions: 10 µM
# [6] = biological target: T2, Arginase-2, mitochondrial (Homo sapiens) (UniProt P78540); test: in vitro enzyme assay to detect the production of urea directly proportional to the activity of Arginase II; assay type: functional; conditions: 33.3 µM; note: in the data most compounds retested in dose-response had high values
# T2 sequence (whole entry): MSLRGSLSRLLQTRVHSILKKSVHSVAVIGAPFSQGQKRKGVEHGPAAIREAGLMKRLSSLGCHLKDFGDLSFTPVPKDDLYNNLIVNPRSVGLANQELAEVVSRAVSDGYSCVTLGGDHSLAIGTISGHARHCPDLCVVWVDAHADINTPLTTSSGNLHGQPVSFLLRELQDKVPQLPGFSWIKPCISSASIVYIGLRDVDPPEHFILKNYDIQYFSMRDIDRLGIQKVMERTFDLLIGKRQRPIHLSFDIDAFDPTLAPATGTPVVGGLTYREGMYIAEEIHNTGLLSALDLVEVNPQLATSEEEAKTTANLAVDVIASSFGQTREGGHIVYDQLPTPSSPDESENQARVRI
# [7] = biological target: T3, Proteasome subunit beta (Trypanosoma cruzi) (UniProt O96673); test: Trypanosoma cruzi proteasome chymotrypsin-like activity (TcProtChymo) assay.; note: in the data most compounds retested in dose-response had high values; assay type: functional; conditions: 9.37 µM
# T3 sequence (whole entry): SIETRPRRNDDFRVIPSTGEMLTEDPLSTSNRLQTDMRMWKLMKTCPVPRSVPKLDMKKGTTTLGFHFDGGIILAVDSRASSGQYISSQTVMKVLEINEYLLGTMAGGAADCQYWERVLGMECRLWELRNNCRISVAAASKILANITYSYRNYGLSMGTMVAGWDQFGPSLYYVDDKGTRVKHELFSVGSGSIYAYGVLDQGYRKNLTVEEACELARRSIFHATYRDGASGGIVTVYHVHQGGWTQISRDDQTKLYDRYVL
# [8] = organism: Homo sapiens; test: To identify inhibition of the IFN signalling (Jak-Stat) pathway via expression of an eGFP reporter gene under the control of an IFN-stimulated response element (ISRE) containing MxA promoter.; assay type: functional; conditions: 30 µM
# [9] = biological target: T4, Tyrosyl-tRNA synthetase, putative (Trypanosoma cruzi (strain CL Brener)) (UniProt Q4DSP6); test: Trypanosoma cruzi tyrosyl tRNA synthetase (TcYRS) _High Tyrosine SOP; assay type: functional; conditions: 30 µM; note: in the data most compounds retested in dose-response had high values
# T4 sequence (whole entry): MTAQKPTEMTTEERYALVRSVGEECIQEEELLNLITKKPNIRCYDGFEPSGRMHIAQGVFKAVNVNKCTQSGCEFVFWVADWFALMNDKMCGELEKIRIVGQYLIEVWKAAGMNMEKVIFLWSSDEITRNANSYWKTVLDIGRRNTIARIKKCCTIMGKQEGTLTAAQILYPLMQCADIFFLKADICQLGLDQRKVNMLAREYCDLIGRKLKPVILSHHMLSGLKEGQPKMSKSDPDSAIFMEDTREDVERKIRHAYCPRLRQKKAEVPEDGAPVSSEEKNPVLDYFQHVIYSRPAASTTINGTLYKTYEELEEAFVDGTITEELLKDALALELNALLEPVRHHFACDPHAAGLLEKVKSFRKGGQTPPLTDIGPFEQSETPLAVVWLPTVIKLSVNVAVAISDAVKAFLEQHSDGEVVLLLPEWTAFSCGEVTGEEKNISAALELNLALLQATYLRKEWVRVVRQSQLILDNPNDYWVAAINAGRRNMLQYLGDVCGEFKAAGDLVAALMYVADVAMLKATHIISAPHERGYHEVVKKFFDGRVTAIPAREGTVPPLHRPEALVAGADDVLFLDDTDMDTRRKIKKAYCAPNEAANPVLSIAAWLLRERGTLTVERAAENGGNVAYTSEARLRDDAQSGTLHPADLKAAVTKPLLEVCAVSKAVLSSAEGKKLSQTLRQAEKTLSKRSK
# [10] = biological target: T4, Tyrosyl-tRNA synthetase, putative (Trypanosoma cruzi (strain CL Brener)); test: Trypanosoma cruzi tyrosyl tRNA synthetase (TcYRS) SOP; assay type: functional; conditions: 30 µM
# [11] = biological target: Chromo domain-containing protein 1 (Saccharomyces cerevisiae (strain ATCC 204508 / S288c) (Baker's yeast)) (UniProt P32657); test: ScCHD-1 Enzyme Inhibition Assay; assay type: functional; conditions: 30 µM; note: in the data most compounds retested in dose-response had high values
# Sequence of Chromo domain-containing protein 1 (Saccharomyces cerevisiae (strain ATCC 204508 / S288c) (Baker's yeast)) (P32657 whole entry, the tested form may be a part): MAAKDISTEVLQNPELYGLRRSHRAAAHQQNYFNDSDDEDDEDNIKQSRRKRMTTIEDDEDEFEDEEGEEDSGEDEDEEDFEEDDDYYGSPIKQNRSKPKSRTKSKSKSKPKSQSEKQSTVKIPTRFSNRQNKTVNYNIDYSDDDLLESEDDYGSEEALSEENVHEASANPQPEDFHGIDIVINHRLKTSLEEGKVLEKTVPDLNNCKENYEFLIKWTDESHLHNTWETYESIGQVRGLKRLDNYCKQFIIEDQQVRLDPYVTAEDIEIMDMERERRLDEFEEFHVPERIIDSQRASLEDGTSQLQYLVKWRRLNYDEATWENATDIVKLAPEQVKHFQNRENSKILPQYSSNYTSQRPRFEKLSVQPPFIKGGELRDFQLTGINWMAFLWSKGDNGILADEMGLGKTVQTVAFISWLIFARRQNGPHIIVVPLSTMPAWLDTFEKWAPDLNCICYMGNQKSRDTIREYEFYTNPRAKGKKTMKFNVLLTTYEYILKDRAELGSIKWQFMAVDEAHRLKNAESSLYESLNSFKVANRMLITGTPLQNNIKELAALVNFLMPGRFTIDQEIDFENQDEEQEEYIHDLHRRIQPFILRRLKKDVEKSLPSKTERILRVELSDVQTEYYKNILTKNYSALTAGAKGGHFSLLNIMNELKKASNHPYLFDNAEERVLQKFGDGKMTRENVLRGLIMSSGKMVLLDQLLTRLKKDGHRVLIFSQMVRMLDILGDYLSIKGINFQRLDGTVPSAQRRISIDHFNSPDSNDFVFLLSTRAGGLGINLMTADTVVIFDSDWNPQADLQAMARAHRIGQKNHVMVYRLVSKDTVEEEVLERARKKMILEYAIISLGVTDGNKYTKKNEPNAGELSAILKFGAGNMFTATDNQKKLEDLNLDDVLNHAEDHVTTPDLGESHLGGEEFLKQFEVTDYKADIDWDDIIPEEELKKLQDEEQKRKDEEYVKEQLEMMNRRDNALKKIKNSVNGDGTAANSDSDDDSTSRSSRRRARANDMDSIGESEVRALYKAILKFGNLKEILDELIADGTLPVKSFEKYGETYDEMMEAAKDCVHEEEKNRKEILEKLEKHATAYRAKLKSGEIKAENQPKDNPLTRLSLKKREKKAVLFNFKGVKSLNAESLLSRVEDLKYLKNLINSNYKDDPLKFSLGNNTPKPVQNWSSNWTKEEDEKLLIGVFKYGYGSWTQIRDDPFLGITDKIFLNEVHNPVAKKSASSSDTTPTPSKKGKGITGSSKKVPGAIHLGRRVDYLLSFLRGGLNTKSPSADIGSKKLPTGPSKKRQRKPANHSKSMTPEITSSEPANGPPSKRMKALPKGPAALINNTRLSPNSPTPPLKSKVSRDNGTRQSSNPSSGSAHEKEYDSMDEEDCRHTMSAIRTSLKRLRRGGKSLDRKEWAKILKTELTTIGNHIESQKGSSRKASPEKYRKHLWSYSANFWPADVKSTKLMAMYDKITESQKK
# Sequence of Protein translocase subunit SecA (Escherichia coli (strain K12)) (P10408 whole entry): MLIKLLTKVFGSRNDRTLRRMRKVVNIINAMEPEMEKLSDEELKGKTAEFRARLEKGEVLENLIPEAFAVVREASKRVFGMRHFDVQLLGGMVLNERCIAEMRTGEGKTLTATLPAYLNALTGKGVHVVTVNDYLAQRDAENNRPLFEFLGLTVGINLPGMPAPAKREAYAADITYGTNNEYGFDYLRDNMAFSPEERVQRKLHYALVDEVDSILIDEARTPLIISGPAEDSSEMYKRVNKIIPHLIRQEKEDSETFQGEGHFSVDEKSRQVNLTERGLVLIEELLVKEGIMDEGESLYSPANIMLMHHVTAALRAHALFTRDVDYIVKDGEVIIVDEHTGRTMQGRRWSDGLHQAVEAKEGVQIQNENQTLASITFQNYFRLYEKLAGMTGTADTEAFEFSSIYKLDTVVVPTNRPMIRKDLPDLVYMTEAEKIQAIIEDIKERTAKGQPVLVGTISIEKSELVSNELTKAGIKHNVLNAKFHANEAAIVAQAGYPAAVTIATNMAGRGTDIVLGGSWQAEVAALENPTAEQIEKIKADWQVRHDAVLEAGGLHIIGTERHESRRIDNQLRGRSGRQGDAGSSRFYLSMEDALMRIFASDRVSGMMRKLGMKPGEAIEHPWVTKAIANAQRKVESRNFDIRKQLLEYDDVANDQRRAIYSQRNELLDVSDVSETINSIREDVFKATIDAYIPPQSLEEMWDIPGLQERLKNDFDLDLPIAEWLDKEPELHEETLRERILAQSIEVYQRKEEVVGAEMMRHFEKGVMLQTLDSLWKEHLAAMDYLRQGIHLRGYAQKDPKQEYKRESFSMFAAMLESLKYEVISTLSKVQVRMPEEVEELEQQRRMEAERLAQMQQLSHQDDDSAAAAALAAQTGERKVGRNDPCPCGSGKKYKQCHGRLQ
SMILES,Percent Effect [1],Percent Effect [2],Percent Effect [3],Percent Effect [4],Percent Effect [5],Percent Effect [6],Percent Effect [7],Percent Effect [8],Percent Effect [9],Percent Effect [10],Percent Effect [11]
CN(CC(=O)N(C)C1CCCCC1)C1CCc2ccccc21 (configuration not stated),-3.95%,7.89%,6.4%,-4.14%,-7.14%,3.45%,7.35%,15.2%,2.45%,9.76%,-6.2%
O=C(NCCCN1CCCC1)c1n[nH]c(=O)c2ccccc12,-2.88%,20.8%,0.621%,-1.51%,-10.7%,2.13%,5.74%,11.3%,6.8%,12.2%,-6.65%
O=c1ccc(-c2ccccc2F)nn1CCN1CCCS1(=O)=O,-6.51%,13.5%,-4.96%,22.3%,6.16%,3.72%,1.29%,-2.29%,1.07%,8.64%,-10.9%
CNS(=O)(=O)Cc1ccc(CNC(=O)Nc2cccnc2)cc1,-1.42%,30.4%,-9.66%,-12.1%,4.25%,-6.08%,14.2%,11.1%,6.4%,16.5%,-12.7%
CCOc1ccccc1Nc1nc2c(C)nn(C)c2c(=O)n1C,-4.55%,20.8%,1.12%,10.9%,3.64%,6.9%,10.7%,-5.39%,8.6%,18.5%,-6.44%
c1ccc(OCCCNCCn2cccn2)cc1,-4.38%,1.27%,-0.45%,4.63%,4%,-2.8%,3.94%,-1.21%,5.21%,10.1%,-18.9%
CCOCCCNC(=O)c1cc(C)nc(N2CCCC2)n1,-10.2%,12%,-12.6%,7.96%,4.91%,-11.1%,5.36%,8.1%,1.06%,10.3%,-14%
Cc1cc(C)n(CC2CCCN2C(=O)c2cccc3[nH]ncc23)n1 (configuration not stated),-2.49%,-10.8%,-1.43%,12.1%,7.89%,-2.77%,-4.49%,7.84%,5.94%,15.8%,-3.25%
Cn1ncc2c(=O)[nH]c(CN3CCCC3CC3CCCCC3)nc21 (configuration not stated),-1.58%,21.1%,-3.55%,4.78%,3.83%,0.719%,6.85%,17.1%,6.4%,25.9%,-8.17%
CC(C)(C)c1ncc(C(=O)NCCS(N)(=O)=O)s1,-6.98%,2.63%,-2.41%,7.37%,0.654%,-2.88%,-6.01%,-5.3%,6.4%,11.1%,2.8%
Cc1csc(CNC(=O)NC2CCN(c3ncccn3)CC2)n1,-4.13%,11%,-4.87%,16.2%,4.37%,-3.19%,12.6%,5.21%,10.4%,25.9%,-3.12%
CC1CN(CC(=O)NC(=O)NCc2ccccc2)CCO1 (configuration not stated),-0.548%,15.8%,0.54%,-9.53%,3.21%,-1.18%,19.5%,11.4%,2.13%,7.79%,-8.02%
CC(C)COCC1CN(Cc2ccc3c(c2)OCO3)Cc2ncn(C)c21 (configuration not stated),-6.14%,-5.41%,10.1%,2.92%,-1.17%,-3.75%,2.11%,29.9%,3.96%,3.66%,0.344%
CNS(=O)(=O)c1ccc(C(=O)NCCNc2ncccn2)cc1,-3.65%,10.5%,-2.1%,-1.6%,-2.52%,-1.08%,7.36%,-4.68%,6.4%,23.5%,-3.3%
Cc1occc1C(=O)N1CCC2(CCN(Cc3nccs3)C2)CC1,-3.24%,2.6%,0.489%,3.8%,3.83%,-8.28%,-1.66%,-23.6%,0%,-3.7%,6.12%
CC(C)c1ccc(OCCC(=O)N2CCC(CC(N)=O)CC2)cc1,-3.21%,5.26%,5.06%,6.24%,6.58%,-2.68%,11%,5.75%,4.41%,12.2%,-9.8%
CC(OCC1CC1)C(=O)N1CCCN(Cc2cnn(C)c2)CC1 (configuration not stated),1.55%,31.6%,-0.358%,-2.42%,-1.95%,-9.25%,21.6%,6.99%,5.21%,17.7%,-21.4%
O=C(NCc1cccs1)C1CN(C(=O)c2cccs2)CC12CCOCC2 (configuration not stated),-3.46%,8%,5.07%,1.33%,0.193%,-43.5%,14.4%,-4.96%,2.08%,-312%,-2.49%
CCc1nnsc1C(=O)N1CCOC(c2nc(C)n[nH]2)C1 (configuration not stated),-5.12%,8.86%,-2.61%,-4.1%,0.718%,-0.215%,8.23%,-0.829%,5.21%,17.7%,-30.2%
CS(=O)(=O)NCCCNC(=O)c1cccnc1O,-3.07%,0%,-3.83%,-4.12%,1.76%,1.25%,16.6%,6.15%,7.92%,8.54%,-4.62%
O=C1NCCN1C1CCCN(Cc2coc(-c3ccc(F)cc3)n2)C1 (configuration not stated),-10.2%,-8.11%,-13.5%,25.4%,10.9%,-1.29%,0.898%,57.5%,5.94%,15.8%,-6.73%
COCc1cccc(NC(C)C(=O)N(C)Cc2cccc(F)c2)c1 (configuration not stated),-7.47%,-2.7%,-1.66%,-7.46%,-3.23%,-0.744%,6.44%,-12.8%,1.07%,1.24%,-5.78%
